Holding throughout (assay): NCI-60 one-dose screen, 48 h (100 = growth as untreated, 0 = no growth, -100 = all killed)
Details in all cases: 10 µM unless noted

Assay [1] has as its system SR leukemia.
In assay [2] the test system is RPMI-8226 leukemia.
Assay [3] has as its system OVCAR-8 ovarian.
The subject of assay [4] is OVCAR-5 ovarian.
Assay [5] relates to OVCAR-4 ovarian.
Assay [6] relates to SK-OV-3 ovarian.
Assay [7] has as its system OVCAR-3 ovarian.
The test system of assay [8] is HS 578T breast.
Assay [9] concerns NCI/ADR-RES ovarian.
For assay [10], the system named is T-47D breast.
The subject of assay [11] is BT-549 breast.
Assay [12] relates to MDA-MB-435 melanoma.
Assay [13] has as its system SW-620 colon.
Assay [14] concerns MCF7 breast.
The subject of assay [15] is HCT-116 colon.
The test system of assay [16] is HCC-2998 colon.
Assay [17] has as its system KM12 colon.
Assay [18] deals with IGROV1 ovarian.

This is part of a sample that, as a whole, favours compounds with a hit. Of some 83,000 tested, about 20% had one in any assay.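 The test compound was applied at a single concentration to cells in 96-well plates for 48 hours, and percent growth was recorded.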 Values without a mark were called inactive. Active and inactive are the calls of the source. How the source made its calls: active means growth percent below 10; inactive means the rest.

With `CCn1cc(C(=O)NN=C2CCCCCC2)c(=O)c2ccc(C)nc21`, the growth in [1] was 85.8%; in assay [2] it was 88.1%; in assay [3], 92.5%; in [4], 92.6%; in assay [5], 79.6%; in assay [6], 98.2%. The growth in assay [7] was 86.2%; in assay [8], 80.1%; in assay [9] it was 89.4%; in assay [10] it was 77.2%; in assay [11] it was 83%; in [12], 83.9%. Moreover, the growth in assay [13] was 91.2%; in assay [14], 77.2%; in assay [15], 77.7%; in [16], 99.1%; in [17], 87.6%.

As for `Cc1c2cnccc2c(C)c2c1c1cc(C3OCCCO3)ccc1n2C`, the growth in assay [1] was 4.22% (active); in [2], -21.6% (active); in [3] it was 6.68% (active); in [4] it was -3.71% (active); in assay [5] it was -2.47% (active); in assay [6] it was -6.97% (active). In addition, the growth in assay [7] was 0.203% (active); in [8], -3.27% (active); in assay [9], -9.92% (active); in assay [10], -4.56% (active); in assay [11], -37% (active); in [12], -28.1% (active). For the same compound, the growth in assay [13] is 4.71% (active); in [14], 0.909% (active); in assay [15], 1.45% (active); in assay [16], -15.1% (active); in [17], 5.75% (active).

With `COc1ccc(/C(C)=C(\c2ccc(OCCN3CCCCCC3)cc2)c2ccc(OC(=O)c3ccccc3)cc2)cc1`, the growth in assay [1] is -8.34% (active); in assay [2] it was 19.5%; in assay [3] it was 56.5%; in assay [4] it was 72.1%; in [5], 42.6%; in assay [6] it was 81.4%. In addition, the growth in [7] was 64.6%; in assay [8] it was 35.9%; in assay [9] it was 60.7%; in assay [10], 43.4%; in assay [11], 63.6%; in assay [12] it was 63%. The growth in assay [13] was 44.8%; in [14] it was 13.5%; in assay [15], 19.4%; in [16], 77.5%; in assay [17], 38.4%.

Consider `CCN(CCO)CC(C)Nc1ccc([N+](=O)[O-])c2sc3ccccc3c(=O)c12` (stereo not given), for which the growth in [1] is 13%; in assay [2], 40.9%; in assay [3] it was 26.2%; in assay [4], 57.7%; in [5], 43.7%; in assay [6] it was 45.6%. Besides, the growth in assay [7] is 49.1%; in assay [8], 26.8%; in assay [9], 37.2%; in [10], 39.9%; in assay [11] it was 58.9%; in [12] it was 23.5%. Further, the growth in [13] was 18.6%; in assay [14], 13.1%; in assay [15], 11.8%; in assay [16], 38.6%; in assay [17] it was 37.9%.

As for `CNC(=O)c1cc(Oc2ccc3nc(NC(=O)Nc4ccc(Cl)c(Cl)c4)sc3c2)ccn1`, the growth in assay [1] is 15.4%; in assay [2], 63%; in assay [3], -34.6% (active); in [4], 85.6%; in assay [5], -39.9% (active); in assay [6] it was 73.5%. Also, the growth is 24.7% in assay [7]; -2.92% (active) in [8]; -17.7% (active) in assay [9]; 21.3% in [10]; 32.1% in assay [11]; 22.6% in assay [12]. For the same compound, the growth in assay [13] is 50.4%; in [14], 32.2%; in assay [15], -13.3% (active); in assay [16], 63.4%; in assay [17], 56.8%.

Regarding `C/C(=N\O)C(=O)NCCCCCC(=O)Nc1ccccc1`, the growth in assay [1] is 104%; in assay [2], 106%; in assay [3], 96.2%; in [4] it was 106%; in assay [5], 103%; in assay [6], 102%. For the same compound, the growth was 111% in assay [18]; 109% in assay [7]; 114% in assay [8]; 103% in [9]; 88.6% in assay [11]; 101% in [12]. The growth in assay [13] is 104%; in assay [14] it was 95.1%; in assay [15], 100%; in assay [16], 101%; in assay [17] it was 103%.

For `Cn1cc(-c2nn3cc(-c4ccccc4)nc3s2)c2ccccc21`, the growth is 13.2% in assay [1]; 91.2% in assay [2]; 89.4% in [3]; 70.5% in assay [4]; 63.6% in assay [5]; 68.7% in assay [6]. Moreover, the growth was 72.7% in [7]; 62.3% in [8]; 70.5% in assay [9]; 59.6% in [10]; -1.83% (active) in assay [12]; 43.7% in assay [13]. For the same compound, the values for the growth in [14], in assay [15] and in [17] were 55.6%, 69.3% and 41.6%, respectively.

Turning to `O=C1NC(=C(Cl)Cl)/C(=N/S(=O)(=O)N2CCCCC2)N1`, the growth in assay [1] was -46% (active); in assay [2], -22.7% (active); in assay [3], 9.05% (active); in assay [4] it was 90.9%; in [5], 79.9%; in [6], 94%. Further, the growth in assay [7] was -57% (active); in [8], 29.1%; in assay [9], 98.5%; in assay [10], 41.6%; in assay [12] it was 47.6%; in assay [13], -62.3% (active). The growth in assay [14] is 10.1%; in assay [15] it was 6.37% (active); in assay [16] it was 4.74% (active); in [17] it was 5.62% (active).

Turning to `Cc1ccc(S(=O)(=O)n2cc(C3C(Cl)C(=O)N3c3ccc(N4CCOCC4=O)cc3)c3ccccc32)cc1` (stereo not given), the growth in assay [1] is 24.6%; in [2], 21.6%; in [3], 55.5%; in [4], 78.5%; in [5], 52.4%; in assay [6], 93.9%. In addition, the growth in [7] is 30.4%; in assay [8] it was 41.8%; in assay [9], 32.6%; in [10], 51%; in [11] it was 48.3%; in [12] it was -21.2% (active). The growth in assay [13] was 26.1%; in assay [14], 20.8%; in assay [15], 16.5%; in assay [16], 86.6%; in assay [17], 85.6%.

These data come from PubChem BioAssay (NCI).
